Among all 5,500 compounds or so, about 2,000 (36%) were called active. Inconclusive results (about 18%) are left out. Rule as the data show it: active = normalized growth mostly below about 0.91 (no sharp cut-off); inconclusive = no clear call, values can overlap the other calls; inactive = mostly above about 0.92. The list shows a part of the results.
Assay: chemical genetic growth profiling, strain panel (AID 1159580);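 also: tested at 20 µM; growth read once vehicle control cultures reached saturation at 30 °C; 1 = growth at the plate median or of vehicle wells; lower values mean less growth of the strain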
Settings: S. cerevisiae deletion strains, growth OD

Measured: normalized growth

COc1cccc(-c2cc(=O)c3ccc(OC)cc3o2)c1
active: locus YBR009C, strain hhf1, active compounds read low 0.891 | locus YBR023C, strain chs3, active compounds read low 0.897 | locus YDR392W, strain spt3, active compounds read low 0.623 | locus YER110C, active compounds read low 1.16 [resistant] | locus YER155C, strain BEM2 (second series), active compounds read low 0.699 | locus YGL240W, strain doc1, active compounds read low 0.837 | locus YGL253W, strain hxk2, active compounds read low 0.903 | locus YGR229C, strain SMI1, active compounds read low 0.722 | locus YHR030C, strain SLT2, active compounds read low 0.82 | locus YHR079C, strain IRE1 (second series), active compounds read low 1.08 [resistant] | locus YHR094C, strain hxt1, active compounds read low 1.15 [resistant] | locus YHR142W, strain chs7, active compounds read low 0.793 | locus YIR030C, strain dcg1, active compounds read low 1.14 [resistant] | locus YJL095W, strain BCK1 (second series), active compounds read low 0.916 | locus YJL095W, strain BCK1, active compounds read low 0.656 | locus YKL009W, strain mrt4, active compounds read low 0.828 | locus YKL068W, active compounds read low 0.931 | locus YKL085W, strain MDH1 (second series), active compounds read low 0.845 | locus YKL085W, strain MDH1, active compounds read low 0.845 | locus YKR026C, strain gcn3, active compounds read low 0.91 | locus YLR320W, strain mms22, active compounds read low 0.824 | locus YML124C, strain tub3, active compounds read low 1.13 [resistant] | locus YMR078C, strain ctf18, active compounds read low 1.1 [resistant] | locus YMR205C, strain PFK2, active compounds read low 0.871 | locus YNL071W, strain lat1, active compounds read low 0.813 | locus YNL307C, strain MCK1, active compounds read low 0.842 | locus YNR052C, strain pop2, active compounds read low 1.14 [resistant] | locus YOL147C, strain pex11, active compounds read low 1.08 [resistant] | locus YOR136W, strain idh2, active compounds read low 1.18 [resistant] | locus YOR144C, strain elg1, active compounds read low 1.18 [resistant] | locus YOR270C, strain vph1, active compounds read low 0.71 | locus YOR290C, strain snf2, active compounds read low 0.84 | locus YOR316C, strain cot1, active compounds read low 1.1 [resistant] | locus YPL106C, strain sse1, active compounds read low 0.84
inactive: locus YAL013W, strain DEP1, active compounds read low 0.93 | locus YAL021C, strain ccr4, active compounds read low 0.964 | locus YAL026C, strain drs2, active compounds read low 0.936 | locus YAL030W, strain snc1, active compounds read low 0.943 | locus YBL061C, strain skt5, active compounds read low 0.929 | locus YBR021W, strain FUR4, active compounds read low 0.942 | locus YBR171W, strain sec66, active compounds read low 0.916 | locus YBR229C, strain ROT2, active compounds read low 0.959 | locus YBR231C, strain swc5, active compounds read low 0.922 | locus YBR279W, strain paf1, active compounds read low 0.944 | locus YCL011C, strain gbp2, active compounds read low 0.938 | locus YCL016C, strain dcc1, active compounds read low 0.96 | locus YCL061C, strain MRC1, active compounds read low 0.944 | locus YCL069W, strain vba3, active compounds read low 0.947 | locus YCR088W, strain abp1, active compounds read low 0.938 | locus YDL005C, strain med2, active compounds read low 0.973 | locus YDL035C, strain GPR1, active compounds read low 0.922 | locus YDL040C, strain nat1, active compounds read low 0.948 | locus YDL074C, strain BRE1, active compounds read low 0.837 | locus YDL101C, strain DUN1, active compounds read low 0.954 | locus YDL134C, strain PPH21, active compounds read low 0.978 | locus YDL185W, strain tfp1, active compounds read low 0.978 | locus YDL192W, strain arf1, active compounds read low 1.04 | locus YDR001C, strain nth1, active compounds read low 0.935 | locus YDR069C, strain doa4, active compounds read low 0.96 | locus YDR101C, strain arx1, active compounds read low 1.04 | locus YDR137W, strain rgp1, active compounds read low 0.929 | locus YDR150W, strain NUM1, active compounds read low 0.951 | locus YDR159W, strain sac3, active compounds read low 0.921 | locus YDR162C, strain NBP2, active compounds read low 0.926 | locus YDR195W, strain ref2 1.05 | locus YDR297W, strain sur2, active compounds read low 0.955 | locus YDR318W, strain mcm21, active compounds read low 0.972 | locus YDR334W, strain swr1, active compounds read low 0.943 | locus YDR335W, strain msn5, active compounds read low 0.965 | locus YDR388W, active compounds read low 1.04 | locus YDR502C, strain sam2, active compounds read low 1.04 | locus YEL003W, strain gim4, active compounds read low 0.962 | locus YEL037C, strain rad23, active compounds read low 0.952 | locus YEL061C, strain CIN8 (second series), active compounds read low 0.958 | locus YEL061C, strain CIN8, active compounds read low 0.964 | locus YER015W, strain faa2, active compounds read low 0.953 | locus YER016W, strain bim1, active compounds read low 0.952 | locus YER111C, strain swi4, active compounds read low 0.957 | locus YER155C, strain BEM2, active compounds read low 1.06 | locus YER167W, strain BCK2, active compounds read low 0.907 | locus YFR010W, strain ubp6, active compounds read low 0.961 | locus YGL078C, strain dbp3, active compounds read low 1.05 | locus YGL086W, strain mad1, active compounds read low 0.934 | locus YGL167C, strain pmr1, active compounds read low 0.938 | locus YGL173C, strain kem1, active compounds read low 0.966 | locus YGL227W, strain vid30, active compounds read low 0.946 | locus YGL248W, strain PDE1, active compounds read low 0.946 | locus YGR078C, strain PAC10, active compounds read low 0.945 | locus YGR135W, strain pre9, active compounds read low 1.08 | locus YGR252W, strain gcn5, active compounds read low 0.884 | locus YHR013C, strain ard1, active compounds read low 0.852 | locus YHR027C, strain rpn1, active compounds read low 0.968 | locus YHR129C, strain ARP1, active compounds read low 1.03 | locus YHR200W, strain rpn10, active compounds read low 1.04 | locus YIL066C, strain RNR3, active compounds read low 0.961 | locus YIL073C, strain SPO22, active compounds read low 0.834 | locus YIL125W, strain kgd1, active compounds read low 0.964 | locus YJL092W, strain hpr5, active compounds read low 0.954 | locus YJL115W, strain asf1, active compounds read low 0.954 | locus YJL129C, strain trk1, active compounds read low 0.95 | locus YJL134W, strain LCB3, active compounds read low 0.965 | locus YJL154C, strain vps35, active compounds read low 0.959 | locus YJL164C, strain tpk1, active compounds read low 0.928 | locus YJL166W, strain qcr8, active compounds read low 0.905 | locus YJL168C, strain set2, active compounds read low 1.04 | locus YJL187C, strain SWE1 (second series), active compounds read low 0.942 | locus YJL187C, strain SWE1, active compounds read low 0.949 | locus YJR043C, strain POL32, active compounds read low 0.866 | locus YJR075W, strain HOC1, active compounds read low 0.994 | locus YKL160W, strain elf1, active compounds read low 0.933 | locus YKL190W, strain CNB1, active compounds read low 0.952 | locus YKR001C, strain vps1, active compounds read low 1.06 | locus YKR091W, strain srl3, active compounds read low 0.958 | locus YLL001W, strain dnm1, active compounds read low 0.922 | locus YLL026W, active compounds read low 0.94 | locus YLL041C, strain sdh2, active compounds read low 0.951 | locus YLR027C, strain aat2, active compounds read low 0.934 | locus YLR039C, strain RIC1, active compounds read low 0.983 | locus YLR058C, strain SHM2, active compounds read low 0.999 | locus YLR102C, strain apc9, active compounds read low 1.03 | locus YLR221C, strain rsa3, active compounds read low 0.91 | locus YLR258W, strain gsy2, active compounds read low 0.93 | locus YLR262C, strain YPT6 (second series), active compounds read low 0.916 | locus YLR262C, strain YPT6, active compounds read low 0.989 | locus YLR268W, strain sec22, active compounds read low 0.994 | locus YLR330W, strain CHS5, active compounds read low 1.02 | locus YLR342W, strain FKS1 (second series), active compounds read low 0.839 | locus YLR342W, strain FKS1, active compounds read low 0.951 | locus YLR357W, strain rsc2, active compounds read low 0.856 | locus YLR370C, strain arc18, active compounds read low 0.948 | locus YLR371W, strain rom2, active compounds read low 0.965 | locus YLR384C, strain iki3, active compounds read low 0.962 | locus YLR418C, strain cdc73, active compounds read low 0.948 | locus YML016C, strain PPZ1, active compounds read low 0.998 | locus YML032C, strain rad52, active compounds read low 0.954 | locus YML120C, strain ndi1, active compounds read low 0.92 | locus YMR058W, strain fet3, active compounds read low 0.938 | locus YMR125W, strain sto1, active compounds read low 0.941 | locus YMR129W, active compounds read low 0.971 | locus YMR223W, strain ubp8, active compounds read low 1 | locus YMR231W, strain pep5, active compounds read low 0.97 | locus YMR263W, strain SAP30, active compounds read low 0.896 | locus YMR307W, strain GAS1, active compounds read low 0.734 | locus YNL067W, strain RPL9B, active compounds read low 0.944 | locus YNL128W, strain TEP1, active compounds read low 1.02 | locus YNL153C, strain GIM3, active compounds read low 0.997 | locus YNL209W, strain ssb2, active compounds read low 0.977 | locus YNL233W, strain BNI4, active compounds read low 0.942 | locus YNL248C, strain rpa49, active compounds read low 0.927 | locus YNL250W, strain rad50, active compounds read low 0.969 | locus YNL271C, strain bni1, active compounds read low 0.938 | locus YNL298W, strain CLA4, active compounds read low 0.924 | locus YNL322C, strain KRE1 (second series), active compounds read low 0.959 | locus YNL322C, strain KRE1, active compounds read low 0.958 | locus YNR049C, strain mso1, active compounds read low 0.953 | locus YOL006C, strain TOP1, active compounds read low 0.659 | locus YOL012C, strain htz1 0.755 | locus YOR001W, strain rrp6, active compounds read low 0.94 | locus YOR061W, strain CKA2, active compounds read low 0.951 | locus YOR069W, strain VPS5, active compounds read low 0.958 | locus YOR070C, strain gyp1, active compounds read low 0.942 | locus YOR080W, strain dia2, active compounds read low 0.947 | locus YOR083W, strain WHI5, active compounds read low 0.91 | locus YOR106W, strain vam3, active compounds read low 0.922 | locus YOR184W, strain ser1, active compounds read low 0.959 | locus YOR265W, strain rbl2, active compounds read low 0.942 | locus YPL051W, strain arl3, active compounds read low 0.932 | locus YPL055C, strain LGE1, active compounds read low 0.873 | locus YPL078C, strain atp4, active compounds read low 0.91 | locus YPL240C, strain hsp82, active compounds read low 0.952 | locus YPL241C, strain CIN2, active compounds read low 0.966 | locus YPR119W, strain clb2, active compounds read low 1.03 | locus YPR141C, strain kar3, active compounds read low 1 | locus YPR163C, strain tif3, active compounds read low 1.03 | locus YPR167C, strain met16, active compounds read low 1.04 | strain wtn01, active compounds read low 1.05

Reference: PubChem BioAssay AID1159580 (chemical genetic matrix, 2015)
